# Results taken from PubChem BioAssay.
# The source made the active and inactive calls. The rule behind the calls is not given here.
# Test: Brca1-Bard1 BiLC signal decrease – luminescence, single concentration, counter-screen for Mdm2/MdmX interaction inhibitor project, confirmation (AID 504668)
# Conditions: Brca1/Bard1 bimolecular luciferase complementation counterscreen, at 8 µM, stronger effect = higher value
row,SMILES,inhibition
1,Nc1nonc1-n1nnc(C(=O)N/N=C/c2cc(Cl)ccc2O)c1CN1CCCCCC1,32.2% (active)
2,CC(C)CC[n+]1ccccc1/C=C/c1ccc(N(C)C)cc1,26.6% (active)
3,COc1ccc(NC(=O)CSc2nc3c(sc4ccccc43)c(=O)n2CCCN2CCCC2)cc1,23.1% (active)
4,Cc1ccc(NC(=O)c2cc3ccccc3oc2=O)cc1S(=O)(=O)N(C)C,25.9% (active)
5,CC(Oc1ccc(F)cc1)C(=O)Nc1nc(-c2ccccn2)cs1 (centres undefined),35.6% (active)
6,N=c1c(C(=O)NC2CCCCC2)cc2c(=O)n3ccccc3nc2n1Cc1ccco1,33.2% (active)
7,Clc1cc2cccnc2c2ncccc12,31.6% (active)
8,CCCN(CCC)CCNC(=O)C1CCN(Cc2nc(-c3ccc(Cl)cc3)oc2C)CC1,30.3% (active)
9,FC(F)(F)c1cnc(NNC(=S)Nc2ccc(Cl)cc2)c(Cl)c1,23.3% (active)
10,CN1CCN(C(=O)CCCN2C(=O)/C(=C/c3ccccc3)SC2=S)CC1,30.5% (active)
11,C=CCC(Nc1ccccc1)C12C=CC(O1)C(C(=O)OC)=C2C(=O)OC (centres undefined),31.4% (active)
12,CCN(CC)CCNC(=O)c1ccc(NC(=O)c2cn(-c3ccc(F)cc3)nc2-c2cccc(OC)c2)cc1,27.9% (active)
13,CCOC(=O)c1sc(NC(=O)Nc2cccc(Cl)c2)cc1C,34.4% (active)
14,C=CCN=C1NN=C(c2cc(C)n(CCOC)c2C)CS1,31% (active)
15,O=C(NC(Cc1c[nH]c2ccccc12)C(=O)Nc1ccc(F)c([N+](=O)[O-])c1)c1cccs1 (centres undefined),24.8% (active)
16,CC(=O)NC(c1cccc([N+](=O)[O-])c1)c1ccc2cccnc2c1O (centres undefined),23.7% (active)
17,COc1cc2c(O)c3c(c(-c4ccc5c(c4)OCO5)c2cc1OC)C(=O)OC3,26.1% (active)
18,O=[N+]([O-])c1ccc(N=Nc2ccc(O)cc2O)cc1,29.5% (active)
19,O=C1c2ccccc2NC(c2ccc(Cl)cc2Cl)N1O (centres undefined),30.7% (active)
20,CCCCN(Cc1ccco1)C(=O)c1cc2c(=O)[nH]c3ccc(C)cc3c2s1,23.8% (active)

row,SMILES,inhibition
1,CC1=NN(c2ccccc2)C(=O)/C1=C\C=C\c1ccccc1,28.9% (active)
2,S=C(NNc1ccc2ccccc2c1)NC1CCCCC1,34.4% (active)
3,Cc1csc2nc(O)c(C(=O)NC3CCCCC3)c(=O)n12,35% (active)
4,Cc1cc(C(=O)CCl)c(C)n1CCc1ccc(Cl)cc1,30.7% (active)
5,CCOc1ccc2nc(NC3=NC(c4ccc(OC)cc4)CC(=O)N3)nc(C)c2c1 (centres undefined),30.6% (active)
6,Cc1oc2c(Cl)c(Cl)c(O)c(CN(C)C)c2c1C(=O)c1ccc(Cl)cc1,26.8% (active)
7,CC(=O)c1c(C)[nH]c(C(=O)N2CCN(c3cc(Cl)ccc3C)CC2)c1C,34% (active)
8,CCOc1cc(CNCCO)cc(Br)c1OCc1ccc(Cl)cc1Cl,25.5% (active)
9,CC[C@]1(C(=O)OC)[C@H]2C(=O)N(Cc3ccccc3)C(=O)[C@H]2[C@H]2CN=C(SCc3ccccc3)N21,35.8% (active)
10,Cc1ccc(O)c(CNCCNCc2cc(C)ccc2O)c1,32.6% (active)
11,Cc1nc(NC(=O)/C=C/c2ccccc2)n[nH]1,32.9% (active)
12,Cc1cccc(C(=O)NC(C(=O)Nc2nc(-c3ccccn3)cs2)C(C)C)c1 (centres undefined),30.7% (active)
13,CC(=O)c1ccc(NC(=O)c2cc(CC(C)C)nc3ccccc23)cc1,33.6% (active)
14,COc1cccc(/C=N/NC(=O)CNC(=O)C(c2ccccc2)c2ccccc2)c1O,28.6% (active)
15,Cc1cc(C2CCCCC2)n(O)c(=O)c1,32.2% (active)
16,COc1ccc(-c2cc(C(=O)NNC3=NCCC3)c3c(C)nn(-c4ccccc4)c3n2)cc1,34.3% (active)
17,CC(=O)Nc1nc(C)c(-c2csc(Nc3cccc([N+](=O)[O-])c3)n2)s1,35.6% (active)
18,c1ccc(CNc2nc(-c3ccccn3)nc3ccccc23)cc1,23.3% (active)
19,Cc1cc(C)nc(N/N=C/c2cc(Br)ccc2O)n1,26.2% (active)
